# Assay results as given in the supplement of paper PMC10037445.
# Values joined by “and” are separate entries in the source; they are usually repeats but may differ in a detail not shown here. Equal entries are not always repeated. ± gives the standard deviation of the averaged measurements. Over roughly 2,900 compounds, “NF-kB SEAP reporter activity, fold change vs agonist alone” has its median near 0.99; the highest 2% begin near 2.6. This excerpt belongs to a sample that is enriched for the highest values.
# What was measured:
# RAW-Dual [1] = assay: NF-kB SEAP reporter activity, fold change vs agonist alone; cytotoxicity flag (confluency mask): not cytotoxic; higher = enhanced NF-kB activity
# Outline: (§1)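 RAW-Dual macrophages (50,000 cells/well in DMEM, 384-well plates) received 50 nL of library stock by pin tool, then a PRR agonist 1 h later, and were kept at 37 °C, 5% CO2. After 20 hours, supernatant was read for IRF by QuantiLuc luminescence and for NF-κB by QuantiBlue absorbance at 620 nm. Reporter activity is fold change over agonist-alone wells. Cytotoxic wells had IncuCyte confluency below 70% of agonist controls in both mask sets.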
# RAW-Dual [2] = assay: NF-kB SEAP reporter activity, fold change vs agonist alone; cytotoxicity flag (confluency mask): cytotoxic (confluency <70% of control); higher = enhanced NF-kB activity
# Outline: as §1
# RAW-Dual [3] = assay: NF-kB SEAP reporter activity, fold change vs agonist alone; higher = enhanced NF-kB activity
# Outline: as §1
# [4] = agonist: ODN 1826 (TLR9) 0.5 ug/mL
# [5] = agonist: Pam2CSK4 (TLR2/6) 0.1 ug/mL
# [6] = agonist: Pam3CSK4 (TLR2/1) 0.1 ug/mL
# [7] = library stock concentration (final ~1000-fold dilution): 10 mM, cytotoxicity flag (confluency mask): not cytotoxic, agonist: MPLA (TLR4) […]
# [8] = library stock concentration (final ~1000-fold dilution): 10 mM, cytotoxicity flag (confluency mask): not cytotoxic, agonist: Imiquimod (TLR7) […]
smiles,measurement,setting,value
O=C(c1ccccc1)c1ccc2nc(NC(=O)c3csc(C4CCN(c5ncnc6ccsc56)CC4)n3)[nH]c2c1 (library stock concentration (final ~1000-fold dilution): 10 mM),NF-kB SEAP reporter activity,RAW-Dual [1]; agonist: LPS (TLR4) 0.1 ug/mL,2.75 and 2.17
same,NF-kB SEAP reporter activity,RAW-Dual [1]; [4],1.57 and 1.25
same,NF-kB SEAP reporter activity,RAW-Dual [1]; [5],0.384 and 0.435
same,NF-kB SEAP reporter activity,RAW-Dual [1]; [6],0.694 and 0.75
CNC(C)C(=O)NC(C(=O)N1CCCC1C(=O)NC1c2ccccc2CC1OCC#CC#CCOC1Cc2ccccc2C1NC(=O)C1CCCN1C(=O)C(NC(=O)C(C)NC)C1CCCCC1)C1CCCCC1 (stereo not given) (library stock concentration (final ~1000-fold dilution): 10 mM water),NF-kB SEAP reporter activity,RAW-Dual [2]; agonist: LPS (TLR4) 0.1 ug/mL,0.764
same,NF-kB SEAP reporter activity,RAW-Dual [2]; [4],1.11
same,NF-kB SEAP reporter activity,RAW-Dual [2]; [5],0.798
same,NF-kB SEAP reporter activity,RAW-Dual [2]; [6],0.718
CNC(C)C(=O)NC(C(=O)N1CCCC1C(=O)NC1c2ccccc2CC1OCC#CC#CCOC1Cc2ccccc2C1NC(=O)C1CCCN1C(=O)C(NC(=O)C(C)NC)C1CCCCC1)C1CCCCC1 (stereo not given),NF-kB SEAP reporter activity,"RAW-Dual [3]; library stock concentration (final ~1000-fold dilution): 10 mM water, cytotoxicity flag (confluency mask): cytotoxic (confluency <70% of control), agonist: Imiquimod (TLR7) […]",0.836
same,NF-kB SEAP reporter activity,"RAW-Dual [3]; library stock concentration (final ~1000-fold dilution): 10 mM water, cytotoxicity flag (confluency mask): cytotoxic (confluency <70% of control), agonist: MPLA (TLR4) […]",0.786
CC1(F)C(O)C(CO)OC1n1ccc(=O)[nH]c1=O (stereo not given) (library stock concentration (final ~1000-fold dilution): 10 mM),NF-kB SEAP reporter activity,RAW-Dual [1]; agonist: LPS (TLR4) 0.1 ug/mL,1.26
same,NF-kB SEAP reporter activity,RAW-Dual [1]; [4],0.945
same,NF-kB SEAP reporter activity,RAW-Dual [1]; [5],0.82
same,NF-kB SEAP reporter activity,RAW-Dual [1]; [6],0.78
CC1(F)C(O)C(CO)OC1n1ccc(=O)[nH]c1=O (stereo not given),NF-kB SEAP reporter activity,RAW-Dual [3]; [7],1.02
CC1COCCN1c1cc(-c2ccnn2C)c2ccnc(-c3ccn[nH]3)c2n1.Cl (stereo not given),NF-kB SEAP reporter activity,RAW-Dual [3]; [8],1.48
same,NF-kB SEAP reporter activity,RAW-Dual [3]; [7],2.05
CC1COCCN1c1cc(-c2ccnn2C)c2ccnc(-c3ccn[nH]3)c2n1.Cl (stereo not given) (library stock concentration (final ~1000-fold dilution): 10 mM),NF-kB SEAP reporter activity,RAW-Dual [1]; agonist: LPS (TLR4) 0.1 ug/mL,1.89
same,NF-kB SEAP reporter activity,RAW-Dual [1]; [4],0.957
same,NF-kB SEAP reporter activity,RAW-Dual [1]; [5],1.09
same,NF-kB SEAP reporter activity,RAW-Dual [1]; [6],1.19
CC(C)NCC(O)COc1cccc2ccccc12.Cl (stereo not given) (library stock concentration (final ~1000-fold dilution): 10 mM),NF-kB SEAP reporter activity,RAW-Dual [1]; agonist: LPS (TLR4) 0.1 ug/mL,0.913
same,NF-kB SEAP reporter activity,RAW-Dual [1]; [4],0.94
same,NF-kB SEAP reporter activity,RAW-Dual [1]; [5],0.822
same,NF-kB SEAP reporter activity,RAW-Dual [1]; [6],1.08
CC(C)NCC(O)COc1cccc2ccccc12.Cl (stereo not given),NF-kB SEAP reporter activity,RAW-Dual [3]; [8],1.07
same,NF-kB SEAP reporter activity,RAW-Dual [3]; [7],1.04
CNCCN(C)Cc1c[nH]nc1-c1ccc(OC2CC(OCCC3CCOCC3)C2)cc1.Cl.Cl (stereo not given),NF-kB SEAP reporter activity,RAW-Dual [3]; [8],0.935
same,NF-kB SEAP reporter activity,RAW-Dual [3]; [7],1.07
CNCCN(C)Cc1c[nH]nc1-c1ccc(OC2CC(OCCC3CCOCC3)C2)cc1.Cl.Cl (stereo not given) (library stock concentration (final ~1000-fold dilution): 10 mM),NF-kB SEAP reporter activity,RAW-Dual [1]; agonist: LPS (TLR4) 0.1 ug/mL,0.836
same,NF-kB SEAP reporter activity,RAW-Dual [1]; [4],0.674
same,NF-kB SEAP reporter activity,RAW-Dual [1]; [5],0.874
same,NF-kB SEAP reporter activity,RAW-Dual [1]; [6],0.586
COc1ccc(CCc2nc3cc(-c4c(C)noc4C)ccc3n2CC(C)N2CCOCC2)cc1Cl (stereo not given),NF-kB SEAP reporter activity,RAW-Dual [3]; [8],1.51
same,NF-kB SEAP reporter activity,RAW-Dual [3]; [7],2.65
CCCOc1ccc(CCc2nc3cc(-c4c(C)noc4C)ccc3n2CCN2CCOCC2)cc1.Cl (library stock concentration (final ~1000-fold dilution): 10 mM),NF-kB SEAP reporter activity,RAW-Dual [1]; agonist: LPS (TLR4) 0.1 ug/mL,2.48
same,NF-kB SEAP reporter activity,RAW-Dual [1]; [4],1.9
same,NF-kB SEAP reporter activity,RAW-Dual [1]; [5],0.609
same,NF-kB SEAP reporter activity,RAW-Dual [1]; [6],1.04
CCCOc1ccc(CCc2nc3cc(-c4c(C)noc4C)ccc3n2CCN2CCOCC2)cc1.Cl,NF-kB SEAP reporter activity,RAW-Dual [3]; [8],1.53
same,NF-kB SEAP reporter activity,RAW-Dual [3]; [7],1.98
COc1ccc(CCc2nc3cc(-c4c(C)noc4C)ccc3n2CC(C)N2CCOCC2)cc1Cl (stereo not given) (library stock concentration (final ~1000-fold dilution): 10 mM),NF-kB SEAP reporter activity,RAW-Dual [1]; agonist: LPS (TLR4) 0.1 ug/mL,4.47
same,NF-kB SEAP reporter activity,RAW-Dual [1]; [4],2.49
same,NF-kB SEAP reporter activity,RAW-Dual [1]; [5],1.06
same,NF-kB SEAP reporter activity,RAW-Dual [1]; [6],2.27
Cc1nc2cc(F)c(F)cc2n1-c1cncc(Nc2ccc(C(F)(F)F)cc2)n1,NF-kB SEAP reporter activity,RAW-Dual [3]; [8],1.56
same,NF-kB SEAP reporter activity,RAW-Dual [3]; [7],1.33
Cc1nc2cc(F)c(F)cc2n1-c1cncc(Nc2ccc(C(F)(F)F)cc2)n1 (library stock concentration (final ~1000-fold dilution): 10 mM),NF-kB SEAP reporter activity,RAW-Dual [1]; agonist: LPS (TLR4) 0.1 ug/mL,1.36
same,NF-kB SEAP reporter activity,RAW-Dual [1]; [4],1.31
same,NF-kB SEAP reporter activity,RAW-Dual [1]; [5],0.571
same,NF-kB SEAP reporter activity,RAW-Dual [1]; [6],0.582
CC1=CC2(O)OC3(CC2=C(C)C)C(C)CCC13 (stereo not given),NF-kB SEAP reporter activity,RAW-Dual [3]; [8],0.957 ± 0.03
same,NF-kB SEAP reporter activity,RAW-Dual [3]; [7],1.03 ± 0.025
CC1=CC2(O)OC3(CC2=C(C)C)C(C)CCC13 (stereo not given) (library stock concentration (final ~1000-fold dilution): 10 mM),NF-kB SEAP reporter activity,RAW-Dual [1]; agonist: LPS (TLR4) 0.1 ug/mL,1.04 ± 0.043
same,NF-kB SEAP reporter activity,RAW-Dual [1]; [4],0.938 ± 0.07
same,NF-kB SEAP reporter activity,RAW-Dual [1]; [5],0.963 ± 0.062
same,NF-kB SEAP reporter activity,RAW-Dual [1]; [6],1.06 ± 0.049
CCc1cc2c(cc1N1CCC(N3CCOCC3)CC1)C(C)(C)c1[nH]c3cc(C#N)ccc3c1C2=O.Cl (library stock concentration (final ~1000-fold dilution): 2 mM),NF-kB SEAP reporter activity,RAW-Dual [1]; agonist: LPS (TLR4) 0.1 ug/mL,1.71
same,NF-kB SEAP reporter activity,RAW-Dual [1]; [4],1.17
same,NF-kB SEAP reporter activity,RAW-Dual [1]; [5],1.15
same,NF-kB SEAP reporter activity,RAW-Dual [1]; [6],1.15
CCc1cc2c(cc1N1CCC(N3CCOCC3)CC1)C(C)(C)c1[nH]c3cc(C#N)ccc3c1C2=O.Cl,NF-kB SEAP reporter activity,"RAW-Dual [3]; library stock concentration (final ~1000-fold dilution): 2 mM, cytotoxicity flag (confluency mask): not cytotoxic, agonist: MPLA (TLR4) […]",1.31
O=C(O)c1ccc(/C=C2/SC(=S)N(Cc3cccc(C(F)(F)F)c3)C2=O)cc1 (library stock concentration (final ~1000-fold dilution): 10 mM),NF-kB SEAP reporter activity,RAW-Dual [1]; agonist: LPS (TLR4) 0.1 ug/mL,0.619
same,NF-kB SEAP reporter activity,RAW-Dual [1]; [4],0.737
same,NF-kB SEAP reporter activity,RAW-Dual [1]; [5],0.832
same,NF-kB SEAP reporter activity,RAW-Dual [1]; [6],0.5
O=C(O)c1ccc(/C=C2/SC(=S)N(Cc3cccc(C(F)(F)F)c3)C2=O)cc1,NF-kB SEAP reporter activity,RAW-Dual [3]; [8],0.954
same,NF-kB SEAP reporter activity,RAW-Dual [3]; [7],0.727
COc1cc(OCc2cccc(-c3ccccc3)c2C)cc(OC)c1CN1CCCCC1C(=O)O (stereo not given),NF-kB SEAP reporter activity,"RAW-Dual [3]; library stock concentration (final ~1000-fold dilution): 10 mM, cytotoxicity flag (confluency mask): cytotoxic (confluency <70% of control), agonist: Imiquimod (TLR7) […]",1.22
same,NF-kB SEAP reporter activity,"RAW-Dual [3]; library stock concentration (final ~1000-fold dilution): 10 mM, cytotoxicity flag (confluency mask): cytotoxic (confluency <70% of control), agonist: MPLA (TLR4) […]",1.03
COc1cc(OCc2cccc(-c3ccccc3)c2C)cc(OC)c1CN1CCCCC1C(=O)O (stereo not given) (library stock concentration (final ~1000-fold dilution): 10 mM),NF-kB SEAP reporter activity,RAW-Dual [2]; agonist: LPS (TLR4) 0.1 ug/mL,1.21
same,NF-kB SEAP reporter activity,RAW-Dual [2]; [4],0.794
same,NF-kB SEAP reporter activity,RAW-Dual [2]; [5],1.03
same,NF-kB SEAP reporter activity,RAW-Dual [2]; [6],1.17
Cc1nccn1CC1CCc2c(c3ccccc3n2C)C1=O.Cl (stereo not given),NF-kB SEAP reporter activity,RAW-Dual [3]; [8],0.917
same,NF-kB SEAP reporter activity,RAW-Dual [3]; [7],0.785
Cc1nccn1CC1CCc2c(c3ccccc3n2C)C1=O.Cl (stereo not given) (library stock concentration (final ~1000-fold dilution): 10 mM),NF-kB SEAP reporter activity,RAW-Dual [1]; agonist: LPS (TLR4) 0.1 ug/mL,0.91
same,NF-kB SEAP reporter activity,RAW-Dual [1]; [4],0.853
same,NF-kB SEAP reporter activity,RAW-Dual [1]; [5],0.901
same,NF-kB SEAP reporter activity,RAW-Dual [1]; [6],1.11
